According to the supplement of paper PMC7695840:

Assays:
[1] = tested on: Staphylococcus aureus MW2 delta-mecA (mecA-); assay: normalized GFP fluorescence (growth of mecA- strain) (fraction of control range); higher = more growth of mecA- strain; settings: compound concentration: 150 uM; cefoxitin: subinhibitory; fluorescent label: GFP
Summary of the method: (§1)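 S. aureus MW2 cells, pre-induced, were used as a 1:1 mix of a DsRed strain carrying the gene and a GFP strain lacking it, in LB with a subinhibitory antibiotic dose set each day. At 5 µL/well they were placed onto 150 μM compound (1.5% DMSO) in 1536-well plates, one replicate, and kept unshaken for 20 h at 37 °C, 90% humidity. After DsRed (540/590) and GFP (485/520) reads scaled per plate to single-strain control medians, plates with high untreated ratios and rows with DsRed/GFP >10 were excluded.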

[2] = tested on: Staphylococcus aureus MW2 (mecA+); assay: normalized DsRed fluorescence (growth of mecA+ strain) (fraction of control range); higher = more growth of mecA+ strain; settings: compound concentration: 150 uM; cefoxitin: subinhibitory; fluorescent label: DsRed
Summary of the method: as §1

SMILES	normalized GFP fluorescence [1]	normalized DsRed fluorescence [2]
CC(C)COCC(CN(Cc1ccccc1)c1ccccc1)N1CCCC1 (stereo not given)	0.00856	0.96
CCCCCCOC(=O)NC(=N)c1ccc(NCc2nc3cc(C(=O)N(CCC(=O)OCC)c4ccccn4)ccc3n2C)cc1 [BIBR-1048 (Dabigatran)]	0.0654	0.815
N=C(N)NC(=N)NCCc1ccccc1	0.435	0.624
C1N2CN3CN1CN(C2)C3	0.209	0.452
NC(=O)C1(N2CCCCC2)CCN(CCCC(=O)c2ccc(F)cc2)CC1	0.529	0.733
CCc1cc(C(N)=S)ccn1	0.386	0.65
CC(NCCc1ccc(O)cc1)C(O)c1ccc(O)cc1 (stereo not given)	0.828	0.736
CC(=O)[C@@]1(O)CC[C@H]2[C@@H]3CCC4=CC(=O)CCC4=C3[C@@H](c3ccc(N(C)C)cc3)C[C@@]21C [Ulipristal]	0.57	0.967
CCN(CC)CC(=O)Nc1c(C)cccc1C	0.574	0.76
C[C@]12CC[C@@H]3c4ccc(O)cc4CC[C@H]3[C@@H]1CCC2=O [Estrone]	0.136	1.11
CCN(Cc1ccncc1)C(=O)C(CO)c1ccccc1 (stereo not given)	0.402	0.607
Nc1nc2[nH]cnc2c(=S)[nH]1	0.329	1.33
COc1cc(NS(=O)(=O)c2ccc(N)cc2)nc(OC)n1	0.338	1.32
O=C(NC[C@H]1CN(c2ccc(N3CCOCC3=O)cc2)C(=O)O1)c1ccc(Cl)s1 [Rivaroxaban (Xarelto)]	0.0017	0.837
Nc1ncn([C@@H]2O[C@H](CO)[C@@H](O)[C@H]2O)c(=O)n1	0.292	0.51
